Sequences and labels used below:
B1: Caulobacter ParB omega fusion; a variant is named by its letters at X, in order, B8GW30 (parent)
chain: MESVVVGEPGMSEGRRGLGRGLSALLGEVDAAPAQAPGEQLGGSREAPIEILQRNPDQPRRTFREEDLEDLSNSIREKGVLQPILVRPSPDTAGEYQIVAGERAWRAAQRAGLKTVPIMVRELDDLAVLEIGIIENVQRADLNVLEEALSYKVLMEKFERTQENIAQTIGKSXSHVANXMRLLXLPDEVQSYLVSGELTAXHARAIAAAADPVALAKQIIEGGLSVRETEALARKAPNLSAGKSKGGRPPRVKDTDTQALESDLSSVLGLDVSIDHRGSTGTLTITYATLEQLDDLCNRLTRGI

Whole data set: some 81,000 sequences, median “one-hybrid fitness for binding parS DNA” near -0.17, cut for the highest 2% near 0.51. This excerpt belongs to a sample that is enriched for the highest values.

In this test the parent is B1. The test can be described thus: one-hybrid fitness for binding parS DNA (scaled: cognate 1, non-cognate 0); higher = stronger binding. The conditions noted are these: with parS DNA site. Put shortly:
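Fitness here means the log change in variant-to-wild-type read ratio between plasmids sequenced before and after selection. That scale was set so cognate equals 1 and non-cognate equals 0. The selection was a bacterial one-hybrid screen of Caulobacter ParB libraries, four specificity codons randomised, in E. coli USO carrying a HIS3 reporter with the site 19 bp from the promoter, grown 48 hours at 37°C on M9-minus-histidine with 0.1 mM IPTG and 5 mM 3-AT.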
As for QREG, the “one-hybrid fitness for binding parS DNA” value is no more than 0.2.
As for GTSR, the figure is no more than 0.2; as for ARHM, no more than 0.2.
Regarding EPPR, the “one-hybrid fitness for binding parS DNA” value is no more than 0.2.
As for HSQW, the “one-hybrid fitness for binding parS DNA” value is no more than 0.2.
With LRNA the figure was no more than 0.2; with RARE, no more than 0.2; with HIDW, no more than 0.2.
As for TFRF, the figure is no more than 0.2; as for GVCA, no more than 0.2.
In the case of RSYP, the “one-hybrid fitness for binding parS DNA” value is no more than 0.2.
On to RSPN, for which the “one-hybrid fitness for binding parS DNA” value was no more than 0.2.
Regarding RSID, the “one-hybrid fitness for binding parS DNA” value was no more than 0.2.
On to RSYS, for which the “one-hybrid fitness for binding parS DNA” value worked out at 1.01.
Turning to RSYH, the “one-hybrid fitness for binding parS DNA” value is no more than 0.2.
With RSPS the figure was 0.541; with RSPP, no more than 0.2; with RCIP, 0.228.
As for RSIS, the “one-hybrid fitness for binding parS DNA” value was 0.887.
With RSIP the figure was no more than 0.2; with RPIS, no more than 0.2; with RCIS, 1.01.
With TPAQ the figure was no more than 0.2; with CKSG, no more than 0.2.
As for LRFF, the figure is no more than 0.2; as for RCPS, 0.88; as for RPPS, no more than 0.2.
RCPH: the “one-hybrid fitness for binding parS DNA” value was no more than 0.2.
With WVLG the figure was no more than 0.2; with AQAH, no more than 0.2.
On to QPQI, for which the “one-hybrid fitness for binding parS DNA” value is no more than 0.2.
As for RNLC, the figure is 0.736; as for RNYD, no more than 0.2; as for RNLR, no more than 0.2.
With RNYC the figure was 0.719.
With RNRH the figure was no more than 0.2; with RNPC, 0.358.
Regarding RNLK, the “one-hybrid fitness for binding parS DNA” value is no more than 0.2.
Take RNIC: the “one-hybrid fitness for binding parS DNA” value was determined as 0.523.
With RNYN the figure was 0.235.
With RNIP the figure was no more than 0.2; with RNRC, 0.893.
With RNRD, the “one-hybrid fitness for binding parS DNA” value was no more than 0.2.
As for VAHC, the figure is no more than 0.2; as for TAIS, no more than 0.2; as for PGSI, no more than 0.2.
As for MKSG, the figure is no more than 0.2; as for AHRN, no more than 0.2.
As for SQMR, the figure is no more than 0.2.
For the variant IRKE, the “one-hybrid fitness for binding parS DNA” value was no more than 0.2.
As for RNSF, the figure is no more than 0.2; as for RNCR, no more than 0.2.
Take RNGF: the “one-hybrid fitness for binding parS DNA” value is no more than 0.2.
As for RNCY, the figure is 0.235; as for RNGC, 0.769.
With RNHQ the figure was no more than 0.2; with RNSR, no more than 0.2.
As for RNGK, the figure is no more than 0.2; as for RNHY, 0.361; as for RNCC, 0.704.
For RNHC, the “one-hybrid fitness for binding parS DNA” value worked out at 0.798.
Consider RNSC, for which the “one-hybrid fitness for binding parS DNA” value was determined as 0.848.
With QDYV the figure was no more than 0.2; with VSHT, no more than 0.2.
With KTMS the figure was no more than 0.2; with EVAF, no more than 0.2.
As for DNWC, the figure is no more than 0.2.
With RNQD, the “one-hybrid fitness for binding parS DNA” value was no more than 0.2.
With RNQC the figure was 0.82; with RNWC, 0.569; with RNWR, no more than 0.2.
With RNQN the figure was 0.284.
On to TLDS, for which the “one-hybrid fitness for binding parS DNA” value was no more than 0.2.
With ARHI the figure was no more than 0.2; with RLKT, 0.799; with RLKR, no more than 0.2.
For RLVT, the “one-hybrid fitness for binding parS DNA” value came to 0.844.
On to RLVP, for which the “one-hybrid fitness for binding parS DNA” value is no more than 0.2.
For RLVD, the “one-hybrid fitness for binding parS DNA” value was no more than 0.2.
As to RLKK, the “one-hybrid fitness for binding parS DNA” value is no more than 0.2.
With PSIF, the “one-hybrid fitness for binding parS DNA” value is no more than 0.2.
As for TTMY, the figure is no more than 0.2.
As to IRGH, the “one-hybrid fitness for binding parS DNA” value was no more than 0.2.
Take RNET: the “one-hybrid fitness for binding parS DNA” value came out at 0.498.
With RNDF the figure was no more than 0.2; with RNNT, 0.785; with RNNE, no more than 0.2.
As for RNDT, the figure is 0.562.
Regarding RNNY, the “one-hybrid fitness for binding parS DNA” value amounted to 0.434.
As for PRSW, the “one-hybrid fitness for binding parS DNA” value was no more than 0.2.
With AEDR the figure was no more than 0.2; with SKLC, no more than 0.2.
As for RKFA, the figure is 0.549.
Consider NKAA, for which the “one-hybrid fitness for binding parS DNA” value is no more than 0.2.
As for RKAA, the figure is 0.62.
With DKAA the figure was no more than 0.2; with HLVN, no more than 0.2; with EADC, no more than 0.2.
With DFQC the figure was no more than 0.2.
As to RFQY, the “one-hybrid fitness for binding parS DNA” value was determined as 0.462.
Take RFWR: the “one-hybrid fitness for binding parS DNA” value is no more than 0.2.
For the variant RFWF, the “one-hybrid fitness for binding parS DNA” value was no more than 0.2.
With RFWC, the “one-hybrid fitness for binding parS DNA” value is 0.697.
With NFLC, the “one-hybrid fitness for binding parS DNA” value was no more than 0.2.
Turning to RFRP, the “one-hybrid fitness for binding parS DNA” value was no more than 0.2.
As for RFLC, the figure is 0.85; as for DFRC, no more than 0.2; as for RFQC, 0.925.
In the case of DFLC, the “one-hybrid fitness for binding parS DNA” value is no more than 0.2.
Consider RFRC, for which the “one-hybrid fitness for binding parS DNA” value was found to be 0.969.
With SDQF, the “one-hybrid fitness for binding parS DNA” value is no more than 0.2.
As for ENRG, the “one-hybrid fitness for binding parS DNA” value is no more than 0.2.
As for CYNT, the figure is no more than 0.2; as for LSAC, no more than 0.2; as for TCKK, no more than 0.2.
As for CTYA, the figure is no more than 0.2; as for TRDK, no more than 0.2.
As for NFCC, the figure is no more than 0.2; as for DFHC, no more than 0.2.
Regarding RFHC, the “one-hybrid fitness for binding parS DNA” value came out at 0.925.
As to RFSC, the “one-hybrid fitness for binding parS DNA” value turned out to be 0.935.
With DFYC the figure was no more than 0.2; with DFSC, no more than 0.2; with RFCD, no more than 0.2.
With RFCC the figure was 0.87; with RFYC, 0.867.
With RFSD the figure was no more than 0.2.
As for NFHC, the “one-hybrid fitness for binding parS DNA” value was no more than 0.2.
With RFYN the figure was 0.357.
For WVLH, the “one-hybrid fitness for binding parS DNA” value was no more than 0.2.
With GNCC the figure was no more than 0.2.
As for TRHF, the figure is no more than 0.2.
For VVNG, the “one-hybrid fitness for binding parS DNA” value was no more than 0.2.
With TLTV the figure was no more than 0.2; with PSGP, no more than 0.2.
WTLF: the “one-hybrid fitness for binding parS DNA” value is no more than 0.2.
RFVS: the “one-hybrid fitness for binding parS DNA” value is 0.892.
As for RFVH, the figure is no more than 0.2.
With RFKS the figure was 0.9; with RFKH, 0.252.
With RFVD, the “one-hybrid fitness for binding parS DNA” value was no more than 0.2.
Consider RFKN, for which the “one-hybrid fitness for binding parS DNA” value was 0.441.
As for VTDM, the figure is no more than 0.2; as for VYTF, no more than 0.2.
As for PGDI, the “one-hybrid fitness for binding parS DNA” value is no more than 0.2.
For KILR, the “one-hybrid fitness for binding parS DNA” value is no more than 0.2.
Turning to RKFP, the “one-hybrid fitness for binding parS DNA” value is no more than 0.2.
In the case of RKFN, the “one-hybrid fitness for binding parS DNA” value is 0.295.
With RKAD, the “one-hybrid fitness for binding parS DNA” value was no more than 0.2.
In the case of RKAS, the “one-hybrid fitness for binding parS DNA” value is 0.832.
Regarding RKFS, the “one-hybrid fitness for binding parS DNA” value amounted to 0.927.
As for RKAP, the figure is no more than 0.2.
With QHMA the figure was no more than 0.2.

The values are drawn from a collection of fitness landscapes (doi:10.1016/j.celrep.2020.107928).
